A selection: hits, their analogues and other compounds. The true share with any hit is near 1%.
SK-BR-3 tox 24h: SK-BR-3 proliferation inhibitors; viability, % at 10 µM; SK-BR-3 viability, CellTiter-Glo ATP luminescence, 24 h; stronger effect = lower value; hit rate 0.47% among 41,000; AID 847;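 active = viability at or below the median of all test compounds minus 3 SD, in both replicates if run twice, cut at about 45% in these data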;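 note: 100% = median untreated cell wells and 0% = median positive control drug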
Hsp90 inh: displaces geldanamycin probe from tumor Hsp90; P07900; NCI-N417 lysate Hsp90, Cy3B-geldanamycin FP displacement; inhibition, % at 30 µM; hit rate 0.35% among 64,000; AID 429;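 active = inhibition above 50%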;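 note: 0% = tracer plus lysate wells and 100% = tracer alone without lysate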
MKP-1 inh: inhibitors of human MKP-1 phosphatase. P28562. recombinant MKP-1, OMFP hydrolysis fluorescence. inhibition, %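 (compounds tested at a single concentration somewhere between 10 and 100 µM)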. hit rate 0.15% among 65,000. AID 374;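 active = inhibition above about 50%, limit read from the data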;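 note: 0% = DMSO max control wells and 100% = wells with enzyme stopped by NaOH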
ROCK2 blocker: blocks human Rho kinase 2 activity; purified ROCK2, Kinase-Glo ATP depletion luminescence; inhibition, % at 6 µM; hit rate 0.35% among 60,000;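 active = inhibition above the screen-wide mean inhibition plus 3 SD, cut at about 18% in these data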;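 note: plate controls were DMSO wells for no effect and Y-27632 control wells after no-enzyme background subtraction for full effect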
PKA inh: blocks human protein kinase A activity; P17612; hit rate 0.1% among 65,000; PKA Kemptide phosphorylation, Kinase-Glo ATP luminescence; inhibition, % at 6 µM;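 active = inhibition above the screen-wide mean inhibition plus 3 SD, cut at about 21% in these data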
Cdc25B inh: inhibitors of human Cdc25B phosphatase; P30305; recombinant Cdc25B, OMFP fluorescence Ex485/Em525; inhibition, %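 (compounds tested at 10 µM final in the well)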; hit rate 0.1% among 65,000; AID 368; in the data active = inhibition above about 50%
Target sequence (P30305 whole entry, looked up): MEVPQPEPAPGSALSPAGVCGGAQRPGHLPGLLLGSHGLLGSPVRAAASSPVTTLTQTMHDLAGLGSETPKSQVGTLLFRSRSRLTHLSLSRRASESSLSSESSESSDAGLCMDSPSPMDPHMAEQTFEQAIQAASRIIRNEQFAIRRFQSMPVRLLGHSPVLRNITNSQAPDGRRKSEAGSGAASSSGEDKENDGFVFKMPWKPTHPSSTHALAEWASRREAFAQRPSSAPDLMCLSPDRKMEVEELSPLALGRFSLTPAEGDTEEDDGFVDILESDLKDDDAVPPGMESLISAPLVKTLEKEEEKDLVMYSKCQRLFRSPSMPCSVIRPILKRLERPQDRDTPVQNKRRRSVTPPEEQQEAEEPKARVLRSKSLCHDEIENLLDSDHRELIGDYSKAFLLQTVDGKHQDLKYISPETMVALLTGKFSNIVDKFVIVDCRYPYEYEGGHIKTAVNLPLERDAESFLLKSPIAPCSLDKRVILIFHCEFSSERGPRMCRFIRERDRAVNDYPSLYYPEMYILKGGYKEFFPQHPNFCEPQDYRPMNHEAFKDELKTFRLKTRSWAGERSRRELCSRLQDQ
* marks the source's active call; other numbers are inactive results; ? = inconclusive; / = no result given.

SMILES | SK-BR-3 tox 24h | Hsp90 inh | MKP-1 inh | ROCK2 blocker | PKA inh | Cdc25B inh
N#Cc1ccc(CSc2nnc(Nc3ccccc3)s2)cc1 | / | 85* | 21 | 4 | 6 | 18
Cc1ccccc1NC(=O)CCn1c(=O)oc2ccccc21 | / | 0 | 8 | -1 | -9 | -4
Cc1c(C(=O)N2CCN(c3ccccc3)CC2)sc2ncnc(N3CCN(c4ccccc4)CC3)c12 | / | 3 | -1 | 0 | 3 | -8
COc1ccc(C(=O)OCC(=O)NCc2ccco2)cc1OC | / | -2 | 13 | 4 | 8 | -7
CN1C(=O)CSc2ccc(NC(=O)NCc3cccnc3)cc21 | / | -1 | 27 | 58* | 0 | -5
CN(C)CCCN1C(=O)C(=O)/C(=C(/O)c2ccc(OCc3ccccc3)cc2)C1c1cccnc1 (stereo unspecified) | 99 | 78* | -9 | -3 | 4 | 2
CCN(CC)CCN1C(=O)C(=O)/C(=C(/O)c2ccncc2)C1c1ccccc1F (stereo unspecified) | 92 | -1 | -20 | 4 | 3 | 0
CC(C(=O)NCCC1=CCCCC1)N1C(=O)c2ccccc2C1=O (stereo unspecified) | 58 | -3 | 1 | 7 | 5 | -14
O=C(OC1CCc2ccccc2C1=O)c1ccccc1O (stereo unspecified) | 100 | 72* | 20 | 0 | -1 | 48
CCN1CCc2nc(NC(=O)Cc3ccc4c(c3)OCCO4)sc2C1 | 91 | / | 26 | / | -4 | -6
N=c1sccn1CC(=O)Nc1cccc(Oc2ccccc2)c1 | / | -7 | 20 | 4 | 9 | -6
NS(=O)(=O)c1ccc(NC(=O)CSC2=NC(=O)C(c3ccccc3)C(=O)N2)cc1 (stereo unspecified) | / | -3 | 3 | 5 | 8 | -2
Cc1onc(-c2ccccc2Cl)c1C(=O)Nc1ccc(-n2nncc2C(C)(C)C)cc1 | / | -2 | 2 | / | -5 | 66*
c1ccc(CSc2nnc(NC3=NCCCCC3)s2)cc1 | / | -5 | -23 | -4 | -4 | 2
Cc1cccc(C2CN(C)CCc3c2cc(O)c(O)c3Cl)c1 (stereo unspecified) | / | 69* | / | / | / | /
CC(=O)NC(CCS(C)(=O)=O)C(=O)Nc1nccs1 (stereo unspecified) | 91 | 0 | 7 | 8 | 3 | 3
C=CCN1CCc2cc(O)c(O)cc2C(c2ccccc2)C1 (stereo unspecified) | / | 56* | / | / | / | /
CCc1cc(-c2[nH]ncc2-c2ccc3c(c2)OCO3)c(O)cc1O | / | 96* | 15 | 7 | 2 | 12
Cn1c(/C(C#N)=C/C2CC=CCC2)nc2ccccc21 (stereo unspecified) | 79 | 0 | 11 | 1 | 3 | -12
Oc1ccccc1O | / | 52* | / | / | / | /
N=c1n(CCN2CCCC2)c2ccccc2n1CC(O)c1ccco1 (stereo unspecified) | 79 | 4 | 0 | -1 | -1 | 9
Cc1ccc(C)c2[nH]c(=O)c(CN(CCCN(C)C)C(=O)NCc3ccccc3)cc12 | 44* | -1 | 5 | 7 | 12 | -14
Oc1cc2c(c(Cl)c1O)CCNCC2c1ccccc1 (stereo unspecified) | / | 82* | / | / | / | /
CCN(CC)CCCC(C)Nc1cc(O)cc2cccnc12 (stereo unspecified) | / | 138* | / | / | / | /
CC1CC(=O)C2=C(C1)OC(N)=C(C#N)C2c1coc2ccccc2c1=O (stereo unspecified) | / | 0 | -10 | 4 | 3 | -4
SMILES | SK-BR-3 tox 24h | Hsp90 inh | MKP-1 inh | ROCK2 blocker | PKA inh | Cdc25B inh
COc1ccc(C2=NO[C@@H]3C(=O)N(c4ccc5c(c4)OCCO5)C(=O)[C@H]23)cc1OC | 95 | 68* | -14 | 4 | 9 | 1
COc1ccc(NC(=O)Cn2nnc(-c3ccccc3NC(=O)c3ccco3)n2)cc1 | 28* | -4 | 17 | 3 | 10 | 0
CCC1C(=O)N=C(SCC(=O)Nc2ccc(C(=O)OC)cc2)NC1=O (stereo unspecified) | 44* | 4 | 28 | -1 | -1 | -10
N#C/C(=C\c1ccc(O)c(O)c1)C(=O)NCCc1ccccc1 | / | 83* | / | / | / | /
CCn1c(SCC(=O)c2ccc(O)c(O)c2)nnc1-c1ccccc1OC | 96 | 67* | 25 | 7 | -2 | 9
Nc1ccc2cn[nH]c2c1 | 96 | -14 | -12 | 23* | 8 | -5
O=C(Nc1cccc(Br)c1)c1ccn[nH]1 | 92 | 3 | -4 | 4 | 9 | 32
O=C1c2ccccc2-c2onc3ccc(NCc4ccco4)c1c23 | 106 | 50* | -3 | -7 | 6 | -22
COc1ccc(N2CCN(C(c3cc(OC)ccc3OC)c3nnnn3Cc3ccco3)CC2)cc1 (stereo unspecified) | 62 | -2 | -15 | 8 | 7 | -7
CCC(C)N1C(=O)c2ccccc2C1C(=O)NC1CCCCCC1 (stereo unspecified) | / | 0 | 28 | 4 | 8 | -9
Cc1nn(-c2ccccc2)c2c1C(c1ccco1)C(C#N)=C(N)O2 (stereo unspecified) | 127 | -5 | -12 | 4 | 7 | -1
CCOc1ccc2nc(SCC(=O)NCc3ccco3)sc2c1 | 90 | -3 | 22 | 3 | 10 | -4
COc1cccc(C(=O)NCC(=O)n2nc(C)cc2C)c1 | 90 | 121* | -17 | -2 | -3 | 22
Cc1ccsc1C=Nc1ccc(O)cc1 | / | 13 | -2 | 8 | 10 | -4
CCOc1cc(N2CCOCC2)c(OCC)cc1NC1=NCCCCC1 | / | 61* | 30 | -3 | -4 | 0
COc1ccc(CNc2cc(C)nc3ncnn23)c(OC)c1 | 40* | 2 | -10 | 0 | 2 | -20
Nn1c(SCC(=O)Nc2ccc3c(c2)OCCO3)nnc1C(F)(F)F | 84 | 4 | -1 | 5 | 0 | 2
O=C(CSc1nnc(Cc2cccs2)n1C1CCCCC1)N1CCCc2ccccc21 | / | -3 | 25 | 0 | 2 | -9
FC(F)(F)c1ccc(N2CCOCC2)c(NC2=NCCCCC2)c1 | / | -4 | 2 | -1 | 2 | -11
CCOC(=O)CS(=O)(=O)c1nc(-c2ccccc2)cc(C(F)(F)F)n1 | ? | -1 | 0 | -1 | 0 | -3
COc1ccc(C2CC(=O)C3=C(C2)Nc2ncnn2C3c2ccccc2C)cc1 (stereo unspecified) | 79 | -4 | 24 | 3 | -5 | 0
O=C(NC1CCCC1)c1nc2c(nnn2Cc2cccc(Cl)c2)c(=O)[nH]1 | 84 | -1 | 19 | 0 | 0 | 1
Cc1ccc2c(c1)c1c3n2CCN(C(=O)Cn2c(-c4ccccc4)noc2=O)C3CCC1 (stereo unspecified) | 94 | 0 | -5 | 21* | -6 | 1
CN(C)CC(C(=O)c1ccccc1)c1ccccc1 (stereo unspecified) | 6.4* | 0 | -14 | 5 | 10 | -8
COC(=O)/C(=C1/Oc2cc(C)oc(=O)c2S1)C(F)(F)F | 38* | 1 | -31 | 6 | 7 | 1
